Assay results published in PubChem BioAssay AID1159580 (chemical genetic matrix, 2015).
Where “and” joins values, the source holds several entries; their conditions need not be identical. Equal entries are not always repeated. Screen size: about 5,500 compounds; about 2,000 (36%) were called active. Inconclusive results (about 18%) are left out. Some of the results follow. A number with no mark means an inactive call. Rule as the data show it: active = normalized growth mostly below about 0.91 (no sharp cut-off); inconclusive = no clear call, values can overlap the other calls; inactive = mostly above about 0.92.

Experiment: chemical genetic growth profiling, strain panel (AID 1159580);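 also: tested at 20 µM; growth read once vehicle control cultures reached saturation at 30 °C; 1 = growth at the plate median or of vehicle wells; lower values mean less growth of the strain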
Conditions: S. cerevisiae deletion strains, growth OD

## CCOc1ccc(C(=O)c2cc(O)c(OC)c(OC)c2O)cc1
Locus YAL021C, strain ccr4, active compounds read low
  normalized growth: 1
Locus YAL026C, strain drs2, active compounds read low
  normalized growth: 0.941
Locus YAL030W, strain snc1, active compounds read low
  normalized growth: 0.993
Locus YBL061C, strain skt5, active compounds read low
  normalized growth: 0.998
Locus YBR009C, strain hhf1, active compounds read low
  normalized growth: 0.938
Locus YBR021W, strain FUR4, active compounds read low
  normalized growth: 1.06
Locus YBR023C, strain chs3, active compounds read low
  normalized growth: 0.997
Locus YBR171W, strain sec66, active compounds read low
  normalized growth: 0.981
Locus YBR229C, strain ROT2, active compounds read low
  normalized growth: 1.01
Locus YBR231C, strain swc5, active compounds read low
  normalized growth: 0.987
Locus YBR279W, strain paf1, active compounds read low
  normalized growth: 1
Locus YCL011C, strain gbp2, active compounds read low
  normalized growth: 0.998
Locus YCL016C, strain dcc1, active compounds read low
  normalized growth: 1
Locus YCL029C, strain bik1, active compounds read low
  normalized growth: 1.01
Locus YCL061C, strain MRC1, active compounds read low
  normalized growth: 1
Locus YCL069W, strain vba3, active compounds read low
  normalized growth: 0.997
Locus YCR088W, strain abp1, active compounds read low
  normalized growth: 0.997
Locus YDL005C, strain med2, active compounds read low
  normalized growth: 1.01
Locus YDL035C, strain GPR1, active compounds read low
  normalized growth: 1.02
Locus YDL040C, strain nat1, active compounds read low
  normalized growth: 1.01
Locus YDL074C, strain BRE1, active compounds read low
  normalized growth: 1.11
Locus YDL101C, strain DUN1, active compounds read low
  normalized growth: 1.01
Locus YDL134C, strain PPH21, active compounds read low
  normalized growth: 1.01
Locus YDL185W, strain tfp1, active compounds read low
  normalized growth: 1.01
Locus YDL192W, strain arf1, active compounds read low
  normalized growth: 0.957
Locus YDR001C, strain nth1, active compounds read low
  normalized growth: 0.999
Locus YDR069C, strain doa4, active compounds read low
  normalized growth: 0.969
Locus YDR101C, strain arx1, active compounds read low
  normalized growth: 1
Locus YDR137W, strain rgp1, active compounds read low
  normalized growth: 0.79 (active)
Locus YDR150W, strain NUM1, active compounds read low
  normalized growth: 1.01
Locus YDR159W, strain sac3, active compounds read low
  normalized growth: 0.97
Locus YDR162C, strain NBP2, active compounds read low
  normalized growth: 0.983
Locus YDR195W, strain ref2
  normalized growth: 1.05
Locus YDR297W, strain sur2, active compounds read low
  normalized growth: 0.995
Locus YDR318W, strain mcm21, active compounds read low
  normalized growth: 0.99
Locus YDR334W, strain swr1, active compounds read low
  normalized growth: 0.987
Locus YDR335W, strain msn5, active compounds read low
  normalized growth: 0.999
Locus YDR388W, active compounds read low
  normalized growth: 1.02
Locus YDR392W, strain spt3, active compounds read low
  normalized growth: 0.455 (active)
Locus YDR502C, strain sam2, active compounds read low
  normalized growth: 1.02
Locus YEL003W, strain gim4, active compounds read low
  normalized growth: 0.986
Locus YEL037C, strain rad23, active compounds read low
  normalized growth: 0.99
Locus YEL061C, strain CIN8 (second series), active compounds read low
  normalized growth: 0.992
Locus YER015W, strain faa2, active compounds read low
  normalized growth: 0.999
Locus YER016W, strain bim1, active compounds read low
  normalized growth: 0.995
Locus YER110C, active compounds read low
  normalized growth: 1.03
Locus YER111C, strain swi4, active compounds read low
  normalized growth: 0.989
Locus YER155C, strain BEM2 (second series), active compounds read low
  normalized growth: 0.734 (active)
Locus YER155C, strain BEM2, active compounds read low
  normalized growth: 0.995
Locus YER167W, strain BCK2, active compounds read low
  normalized growth: 1
Locus YFR010W, strain ubp6, active compounds read low
  normalized growth: 0.98
Locus YGL078C, strain dbp3, active compounds read low
  normalized growth: 1.03
Locus YGL086W, strain mad1, active compounds read low
  normalized growth: 0.964
Locus YGL167C, strain pmr1, active compounds read low
  normalized growth: 1
Locus YGL173C, strain kem1, active compounds read low
  normalized growth: 0.988
Locus YGL227W, strain vid30, active compounds read low
  normalized growth: 1.01
Locus YGL240W, strain doc1, active compounds read low
  normalized growth: 0.985
Locus YGL248W, strain PDE1, active compounds read low
  normalized growth: 1.04
Locus YGL253W, strain hxk2, active compounds read low
  normalized growth: 1.01
Locus YGR135W, strain pre9, active compounds read low
  normalized growth: 1.01
Locus YGR252W, strain gcn5, active compounds read low
  normalized growth: 1.03
Locus YHR013C, strain ard1, active compounds read low
  normalized growth: 0.985
Locus YHR027C, strain rpn1, active compounds read low
  normalized growth: 0.991
Locus YHR030C, strain SLT2, active compounds read low
  normalized growth: 1 and 0.941
Locus YHR079C, strain IRE1 (second series), active compounds read low
  normalized growth: 1.03
Locus YHR079C, strain IRE1, active compounds read low
  normalized growth: 0.938
Locus YHR094C, strain hxt1, active compounds read low
  normalized growth: 1.01
Locus YHR129C, strain ARP1, active compounds read low
  normalized growth: 1.03
Locus YHR142W, strain chs7, active compounds read low
  normalized growth: 0.931
Locus YHR200W, strain rpn10, active compounds read low
  normalized growth: 1.02
Locus YIL066C, strain RNR3, active compounds read low
  normalized growth: 1.03
Locus YIL073C, strain SPO22, active compounds read low
  normalized growth: 1.01
Locus YIL125W, strain kgd1, active compounds read low
  normalized growth: 0.995
Locus YIR030C, strain dcg1, active compounds read low
  normalized growth: 1.01
Locus YJL092W, strain hpr5, active compounds read low
  normalized growth: 1
Locus YJL095W, strain BCK1 (second series), active compounds read low
  normalized growth: 0.938
Locus YJL095W, strain BCK1, active compounds read low
  normalized growth: 1.05 and 0.949
Locus YJL115W, strain asf1, active compounds read low
  normalized growth: 1
Locus YJL129C, strain trk1, active compounds read low
  normalized growth: 0.955
Locus YJL134W, strain LCB3, active compounds read low
  normalized growth: 0.994
Locus YJL154C, strain vps35, active compounds read low
  normalized growth: 1
Locus YJL164C, strain tpk1, active compounds read low
  normalized growth: 0.969
Locus YJL166W, strain qcr8, active compounds read low
  normalized growth: 0.974
Locus YJL168C, strain set2, active compounds read low
  normalized growth: 1.01
Locus YJL187C, strain SWE1 (second series), active compounds read low
  normalized growth: 1.03
Locus YJL187C, strain SWE1, active compounds read low
  normalized growth: 0.991
Locus YJR043C, strain POL32, active compounds read low
  normalized growth: 1.06
Locus YJR066W, strain TOR1, active compounds read low
  normalized growth: 0.882
Locus YJR075W, strain HOC1, active compounds read low
  normalized growth: 1
Locus YKL009W, strain mrt4, active compounds read low
  normalized growth: 1.02
Locus YKL068W, active compounds read low
  normalized growth: 0.988
Locus YKL085W, strain MDH1 (second series), active compounds read low
  normalized growth: 0.985
Locus YKL085W, strain MDH1, active compounds read low
  normalized growth: 0.985
Locus YKL160W, strain elf1, active compounds read low
  normalized growth: 0.966
Locus YKL190W, strain CNB1, active compounds read low
  normalized growth: 1.01
Locus YKR001C, strain vps1, active compounds read low
  normalized growth: 0.959
Locus YKR026C, strain gcn3, active compounds read low
  normalized growth: 0.997
Locus YKR091W, strain srl3, active compounds read low
  normalized growth: 0.999
Locus YLL001W, strain dnm1, active compounds read low
  normalized growth: 0.989
Locus YLL026W, active compounds read low
  normalized growth: 1.01
Locus YLL041C, strain sdh2, active compounds read low
  normalized growth: 1
Locus YLR027C, strain aat2, active compounds read low
  normalized growth: 0.99
Locus YLR039C, strain RIC1, active compounds read low
  normalized growth: 0.871
Locus YLR058C, strain SHM2, active compounds read low
  normalized growth: 1.03
Locus YLR102C, strain apc9, active compounds read low
  normalized growth: 1.01
Locus YLR113W, strain HOG1, active compounds read low
  normalized growth: 0.844 (active)
Locus YLR221C, strain rsa3, active compounds read low
  normalized growth: 0.984
Locus YLR258W, strain gsy2, active compounds read low
  normalized growth: 0.989
Locus YLR262C, strain YPT6 (second series), active compounds read low
  normalized growth: 0.341 (active)
Locus YLR262C, strain YPT6, active compounds read low
  normalized growth: 0.625
Locus YLR268W, strain sec22, active compounds read low
  normalized growth: 0.974
Locus YLR320W, strain mms22, active compounds read low
  normalized growth: 0.852 (active)
Locus YLR330W, strain CHS5, active compounds read low
  normalized growth: 1
Locus YLR342W, strain FKS1 (second series), active compounds read low
  normalized growth: 0.952
Locus YLR342W, strain FKS1, active compounds read low
  normalized growth: 0.995
Locus YLR357W, strain rsc2, active compounds read low
  normalized growth: 1.02
Locus YLR370C, strain arc18, active compounds read low
  normalized growth: 0.994
Locus YLR371W, strain rom2, active compounds read low
  normalized growth: 0.963
Locus YLR384C, strain iki3, active compounds read low
  normalized growth: 0.999
Locus YLR418C, strain cdc73, active compounds read low
  normalized growth: 1.04
Locus YML016C, strain PPZ1, active compounds read low
  normalized growth: 1.01
Locus YML032C, strain rad52, active compounds read low
  normalized growth: 1.03
Locus YML120C, strain ndi1, active compounds read low
  normalized growth: 0.986
Locus YML124C, strain tub3, active compounds read low
  normalized growth: 1.01
Locus YMR058W, strain fet3, active compounds read low
  normalized growth: 0.981
Locus YMR078C, strain ctf18, active compounds read low
  normalized growth: 1.03
Locus YMR125W, strain sto1, active compounds read low
  normalized growth: 1.01
Locus YMR129W, active compounds read low
  normalized growth: 1
Locus YMR205C, strain PFK2, active compounds read low
  normalized growth: 0.932
Locus YMR223W, strain ubp8, active compounds read low
  normalized growth: 0.981
Locus YMR231W, strain pep5, active compounds read low
  normalized growth: 0.999
Locus YMR263W, strain SAP30, active compounds read low
  normalized growth: 0.997
Locus YMR307W, strain GAS1, active compounds read low
  normalized growth: 0.929
Locus YNL067W, strain RPL9B, active compounds read low
  normalized growth: 1
Locus YNL071W, strain lat1, active compounds read low
  normalized growth: 0.626 (active)
Locus YNL183C, strain NPR1, active compounds read low
  normalized growth: 0.906
Locus YNL209W, strain ssb2, active compounds read low
  normalized growth: 0.992
Locus YNL233W, strain BNI4, active compounds read low
  normalized growth: 1
Locus YNL248C, strain rpa49, active compounds read low
  normalized growth: 1
Locus YNL250W, strain rad50, active compounds read low
  normalized growth: 1.06
Locus YNL271C, strain bni1, active compounds read low
  normalized growth: 1.01
Locus YNL298W, strain CLA4, active compounds read low
  normalized growth: 1.04
Locus YNL307C, strain MCK1, active compounds read low
  normalized growth: 0.858 (active)
Locus YNL322C, strain KRE1 (second series), active compounds read low
  normalized growth: 0.989
Locus YNR049C, strain mso1, active compounds read low
  normalized growth: 1
Locus YNR052C, strain pop2, active compounds read low
  normalized growth: 1.02
Locus YOL006C, strain TOP1, active compounds read low
  normalized growth: 1.18
Locus YOL012C, strain htz1
  normalized growth: 1.11
Locus YOL147C, strain pex11, active compounds read low
  normalized growth: 1.01
Locus YOR001W, strain rrp6, active compounds read low
  normalized growth: 0.992
Locus YOR061W, strain CKA2, active compounds read low
  normalized growth: 1.01
Locus YOR069W, strain VPS5, active compounds read low
  normalized growth: 1
Locus YOR070C, strain gyp1, active compounds read low
  normalized growth: 0.981
Locus YOR080W, strain dia2, active compounds read low
  normalized growth: 1.01
Locus YOR083W, strain WHI5, active compounds read low
  normalized growth: 0.977
Locus YOR106W, strain vam3, active compounds read low
  normalized growth: 0.9
Locus YOR136W, strain idh2, active compounds read low
  normalized growth: 1.01
Locus YOR144C, strain elg1, active compounds read low
  normalized growth: 1.01
Locus YOR184W, strain ser1, active compounds read low
  normalized growth: 1.01
Locus YOR231W, strain MKK1, active compounds read low
  normalized growth: 0.948
Locus YOR265W, strain rbl2, active compounds read low
  normalized growth: 0.988
Locus YOR270C, strain vph1, active compounds read low
  normalized growth: 0.903
Locus YOR290C, strain snf2, active compounds read low
  normalized growth: 0.979
Locus YOR316C, strain cot1, active compounds read low
  normalized growth: 1.03
Locus YPL051W, strain arl3, active compounds read low
  normalized growth: 0.891 (active)
Locus YPL078C, strain atp4, active compounds read low
  normalized growth: 0.994
Locus YPL106C, strain sse1, active compounds read low
  normalized growth: 1.04
Locus YPL240C, strain hsp82, active compounds read low
  normalized growth: 0.991
Locus YPL241C, strain CIN2, active compounds read low
  normalized growth: 1.01
Locus YPL256C, strain CLN2, active compounds read low
  normalized growth: 0.934
Locus YPR119W, strain clb2, active compounds read low
  normalized growth: 1.02
Locus YPR141C, strain kar3, active compounds read low
  normalized growth: 1
Locus YPR163C, strain tif3, active compounds read low
  normalized growth: 0.953
Locus YPR167C, strain met16, active compounds read low
  normalized growth: 1.02
Strain wtn01, active compounds read low
  normalized growth: 0.992
